Common to all, as to experiment: NCI-60 one-dose screen, 48 h (100 = growth as untreated, 0 = no growth, -100 = all killed)
The test system of one experiment is SK-MEL-2 melanoma. As to conditions: 10 µM unless noted.
In a further experiment the test system is EKVX NSCLC. As to conditions: 10 µM unless noted.
A further experiment has as its system SN12C renal. Conditions: 10 µM unless noted.
A further experiment deals with UO-31 renal. As to conditions: 10 µM unless noted.
The test system of the next experiment is ACHN renal. As to conditions: 10 µM unless noted.
Another experiment concerns A498 renal. Conditions: 10 µM unless noted.
The subject of another experiment is CCRF-CEM leukemia. As to conditions: 10 µM unless noted.
A further experiment deals with MOLT-4 leukemia. Conditions: 10 µM unless noted.
The subject of the next experiment is SR leukemia. Conditions: 10 µM unless noted.
A further experiment has as its system RPMI-8226 leukemia. As to conditions: 10 µM unless noted.
The subject of another experiment is OVCAR-8 ovarian. Conditions: 10 µM unless noted.
A further experiment deals with OVCAR-5 ovarian. Conditions: 10 µM unless noted.
In the next experiment the test system is OVCAR-4 ovarian. As to conditions: 10 µM unless noted.
In another experiment the test system is SK-OV-3 ovarian. As to conditions: 10 µM unless noted.
The subject of the next experiment is IGROV1 ovarian. Conditions: 10 µM unless noted.
The next experiment has as its system OVCAR-3 ovarian. Conditions: 10 µM unless noted.
The test system of another experiment is HS 578T breast. Conditions: 10 µM unless noted.
Another experiment deals with NCI/ADR-RES ovarian. As to conditions: 10 µM unless noted.
A further experiment has as its system TK-10 renal. As to conditions: 10 µM unless noted.
The test system of a further experiment is CAKI-1 renal. Conditions: 10 µM.

The panel holds about 83,000 compounds, 20% with a hit somewhere; the sample as a whole holds those more often.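 Testing used 96-well plates and a 48-hour single-concentration exposure. Example: -40 means 40% of the starting cells died.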 Unmarked numbers belong to inactive results. Active and inactive are the calls of the source. The calls were made as follows: active = growth percent below 10; inactive = the rest.

Turning to `Cc1[nH]c2ccc(F)cc2c1CCNC(=O)C1CCN(C(=O)c2ccc(-c3ccccc3)cc2)CC1`, the growth in the experiment on SK-MEL-2 melanoma is 71.6%; in the experiment with EKVX NSCLC, 44.2%; with SN12C renal, 64.1%; with UO-31 renal, 36.5%; with ACHN renal, 52.6%; in the experiment with A498 renal it was 47.9%. Further, the growth in the experiment on CCRF-CEM leukemia was 54.1%; in the experiment on MOLT-4 leukemia, 26.9%; in the experiment with SR leukemia it was 8.16% (active); with RPMI-8226 leukemia it was 44.5%; in the experiment with OVCAR-8 ovarian, 56.3%; in the experiment with OVCAR-5 ovarian, 90.1%. The growth was 44.7% in the experiment on OVCAR-4 ovarian; 63.8% with SK-OV-3 ovarian; 67.1% in the experiment with IGROV1 ovarian; 63.8% with OVCAR-3 ovarian; 72.7% with HS 578T breast; 49.6% in the experiment on NCI/ADR-RES ovarian.
Turning to `O=c1c2ccccc2sc2c(NCCCNCCO)nc3ccccc3c12`, the growth with SK-MEL-2 melanoma was -35.6% (active); with EKVX NSCLC it was 55.6%; in the experiment on SN12C renal, 44.8%; in the experiment on UO-31 renal it was 28.9%; in the experiment with ACHN renal it was -7.87% (active); in the experiment on A498 renal it was 16.4%. The growth with CCRF-CEM leukemia was -6.25% (active); in the experiment on MOLT-4 leukemia, -20.4% (active); in the experiment with SR leukemia, -25.9% (active); with OVCAR-8 ovarian, 17.7%; with OVCAR-5 ovarian it was 76.3%; in the experiment with OVCAR-4 ovarian, 60.4%. The growth is 69.4% in the experiment with SK-OV-3 ovarian; 27% in the experiment with IGROV1 ovarian; 35.2% in the experiment on OVCAR-3 ovarian; 34% in the experiment on HS 578T breast; 31.5% in the experiment with NCI/ADR-RES ovarian.
`O=C(N/N=C1\SCC(=O)N1c1ccccc1)c1cc(-c2cc3ccccc3o2)nn1-c1ccccc1`: the growth was 103% in the experiment with SK-MEL-2 melanoma; 96.7% in the experiment with EKVX NSCLC; 122% in the experiment with SN12C renal; 118% in the experiment on UO-31 renal; 91% in the experiment on ACHN renal; 103% in the experiment on A498 renal. The growth with CCRF-CEM leukemia is -84.9% (active); in the experiment with MOLT-4 leukemia, 87%; in the experiment with SR leukemia, 107%; with RPMI-8226 leukemia, 66.4%; with OVCAR-8 ovarian it was 107%; in the experiment on OVCAR-5 ovarian it was 112%. For the same molecule, the growth was 110% in the experiment on OVCAR-4 ovarian; 116% with SK-OV-3 ovarian; 98.9% with IGROV1 ovarian; 109% in the experiment with HS 578T breast; 108% with NCI/ADR-RES ovarian.
Regarding `Nc1ncnc2c1c(-c1ccc(Oc3ccccc3)cc1)nn2C[C@H]1SSC[C@@H]1O`, the growth is -46.5% (active) with SK-MEL-2 melanoma; 25.3% in the experiment on EKVX NSCLC; 54.5% in the experiment with SN12C renal; 17.4% in the experiment with UO-31 renal; 33.4% in the experiment with ACHN renal; 27.9% in the experiment on A498 renal. Besides, the growth with CCRF-CEM leukemia was -15.8% (active); in the experiment with MOLT-4 leukemia, -51.2% (active); in the experiment with SR leukemia it was -49.4% (active); in the experiment on RPMI-8226 leukemia, 46.2%; with OVCAR-8 ovarian it was 79.4%; in the experiment on OVCAR-5 ovarian, 82.1%. Besides, the growth with OVCAR-4 ovarian is 47.2%; in the experiment with SK-OV-3 ovarian, 1.91% (active); in the experiment on IGROV1 ovarian it was 22%; in the experiment on OVCAR-3 ovarian, -62.4% (active); in the experiment with HS 578T breast, 68.3%; with NCI/ADR-RES ovarian, 76.5%.
For `CCCC(=O)Oc1ccc(/C(=C(\C)c2ccc(Cl)cc2)c2ccc(OCCN(CC)CC)cc2)cc1`, the growth with SK-MEL-2 melanoma was -74.4% (active); in the experiment on EKVX NSCLC it was 12%; in the experiment with SN12C renal, 35.3%; with UO-31 renal it was -65% (active); in the experiment on ACHN renal it was -23.2% (active); in the experiment on A498 renal, 11.5%. In addition, the growth in the experiment with CCRF-CEM leukemia is -18.6% (active); with MOLT-4 leukemia, -13.1% (active); with SR leukemia, -36.3% (active); with RPMI-8226 leukemia, -49.5% (active); in the experiment with OVCAR-8 ovarian, -48.4% (active); with OVCAR-5 ovarian, 30.4%. Besides, the growth in the experiment with OVCAR-4 ovarian is 3.08% (active); in the experiment on SK-OV-3 ovarian, -6.52% (active); in the experiment on IGROV1 ovarian it was 12.5%; in the experiment with OVCAR-3 ovarian it was -64.6% (active); with HS 578T breast it was -38.1% (active); in the experiment with NCI/ADR-RES ovarian, -6.97% (active).
Turning to `NC(CSC(c1ccccc1)(c1ccccc1)c1ccc(F)cc1)C(=O)O` (stereo not given), the growth was -30.6% (active) in the experiment with SK-MEL-2 melanoma; 7.52% (active) in the experiment with EKVX NSCLC; 39% with SN12C renal; 25.3% in the experiment with UO-31 renal; 56.8% in the experiment on ACHN renal; 58.2% in the experiment on A498 renal. Further, the growth was 11.1% in the experiment with CCRF-CEM leukemia; 9.44% (active) in the experiment on MOLT-4 leukemia; -25.9% (active) with RPMI-8226 leukemia; 11.1% in the experiment on OVCAR-8 ovarian; 34.9% in the experiment on OVCAR-5 ovarian; 48.8% in the experiment on OVCAR-4 ovarian. In addition, the growth with SK-OV-3 ovarian was 34.3%; with HS 578T breast it was 16.9%; in the experiment on NCI/ADR-RES ovarian it was 37.5%.
Take `O=c1c2ccccc2sc2c(NCCN3CCOCC3)nc3ccccc3c12`: the growth with SK-MEL-2 melanoma was 102%; in the experiment with EKVX NSCLC, 70.9%; with SN12C renal it was 59.4%; with UO-31 renal, 47.6%; with ACHN renal, 43.5%; in the experiment with A498 renal it was 43.7%. Besides, the growth in the experiment with CCRF-CEM leukemia was 36.3%; in the experiment with MOLT-4 leukemia it was 37%; with SR leukemia, 3.91% (active); with RPMI-8226 leukemia, 40.3%; in the experiment with OVCAR-8 ovarian it was 58.8%; with OVCAR-5 ovarian it was 84.9%. Moreover, the growth in the experiment on OVCAR-4 ovarian was 65.6%; with SK-OV-3 ovarian it was 50.8%; with IGROV1 ovarian, 66.2%; with OVCAR-3 ovarian, 79.2%; in the experiment with HS 578T breast, 52.7%; with NCI/ADR-RES ovarian, 63.5%.
On to `Cn1cnc([N+](=O)[O-])c1N1c2ccncc2Sc2ccncc21`, for which the growth with SK-MEL-2 melanoma is 94.2%; in the experiment on EKVX NSCLC, 78.8%; with SN12C renal, 113%; with TK-10 renal it was 132%; in the experiment on ACHN renal, 75.8%; with CAKI-1 renal, 85.7%. Moreover, the growth is 93.1% with A498 renal; 94.7% in the experiment on CCRF-CEM leukemia; 91.6% in the experiment on MOLT-4 leukemia; 85.8% with RPMI-8226 leukemia; 83.4% with OVCAR-8 ovarian; 99.7% with OVCAR-5 ovarian. The growth in the experiment with OVCAR-4 ovarian was 179%; with SK-OV-3 ovarian, 92.2%; in the experiment with OVCAR-3 ovarian it was 92.7%; with HS 578T breast, 98.2%; with NCI/ADR-RES ovarian, 97.1%.
For the molecule `Cn1c(I)c(C#C[Si](C)(C)C)c(=O)[nH]c1=O`, the growth in the experiment with SK-MEL-2 melanoma was 60.7%; in the experiment on EKVX NSCLC it was 86.5%; in the experiment with SN12C renal it was 32.8%; in the experiment on TK-10 renal, 82.3%; in the experiment on ACHN renal, -28.4% (active); with CAKI-1 renal it was -79% (active). The growth was 130% in the experiment with A498 renal; -61.6% (active) in the experiment with CCRF-CEM leukemia; -59.7% (active) in the experiment on MOLT-4 leukemia; 46.5% in the experiment on RPMI-8226 leukemia; -11.7% (active) with OVCAR-8 ovarian; 77.7% in the experiment on OVCAR-5 ovarian. Besides, the growth in the experiment on OVCAR-4 ovarian is -65% (active); with SK-OV-3 ovarian, 110%; in the experiment on OVCAR-3 ovarian, -54.1% (active); in the experiment with HS 578T breast, 10.6%; in the experiment with NCI/ADR-RES ovarian, 83.3%.

Source of the values: PubChem BioAssay (NCI).
